# In the library only some 12% were active in any assay of this set; here they are far more common.
# Arbovirus inh – antivirals against arbovirus infection, primary screen, cell-based, full library, 10K replicate subset; arbovirus infection cell-based antiviral screen; inhibition, % at 10 µM; 200,000 tested, 0.37% active; in the data active = inhibition above about 30%
# Lmaj promast – Leishmania major promastigote growth inhibition, primary screen; Leishmania major promastigotes, resazurin fluorescence viability; inhibition, % at 10 µM; 200,000 tested, 9% active; in the data active = inhibition above about 50%;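 note: promastigotes grown with compound for 44 hours at 28 °C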
# CHOP inhibitor – inhibitors of CHOP promoter induction, primary screen, cell-based, unfolded protein response, luciferase reporter. CHO-K1 CHOP-promoter luciferase, tunicamycin-induced, 15-18 h. inhibition, % at 10 µM. 220,000 tested, 3.8% active. AID 2732, 2010;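 active = compounds that reduced the stress-induced luciferase reporter signal by more than about 70% of percent inhibition, limit read from the data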
# WT yeast gro inh – growth inhibition of WT strain, primary screen, mitochondrial fusion inhibitor project, WT and mutant strains, chemical genetic; mitochondrial fusion phenotypic screen; inhibition, % at 10 µM; 190,000 tested, 2.1% active; in the data active = inhibition above about 58%; tested in S. cerevisiae
# A number is an active result; 0 = inactive; - = no result shown.
SMILES,Arbovirus inh,Lmaj promast,CHOP inhibitor,WT yeast gro inh
CC(C)OP(=O)(OC(C)C)C(O)c1cccc([N+](=O)[O-])c1 (stereo not drawn),-,-,0,-
COc1ccc(OC)c(NC(=S)NCCSc2ccc(C)cc2)c1,0,0,0,66.7
O=C(Oc1ccccc1)c1cccc2cccnc12,0,94,0,0
COc1ccc(-c2csc(-c3ccccc3)n2)c(OC)c1,0,0,0,73
O=C(Cc1ccc(Cl)cc1)Oc1cccc2cccnc12,0,97,0,0
C#Cc1ccc([C@H]2C=C(C(=O)N3CCOCC3)O[C@@H](OCC)[C@@H]2CCCO)cc1,0,0,0,0
O=C(Nc1ccc2c(c1)OCO2)C(c1ccccc1)N1CCN(C(=O)c2ccco2)CC1 (stereo not drawn),0,0,0,0
Fc1ccc2[nH]c3c(N4CCc5ccccc5C4)ncnc3c2c1,-,-,73,-
COc1ccc(CCNC(=O)c2cc(-c3cc(C)ccc3O)n[nH]2)cc1OC,0,89,0,0
OC(COc1ccccc1)CN1CCCCCC1 (stereo not drawn),0,0,0,0
CC(C)CCN1CCN(Cc2cnc(-c3ccccc3)s2)CC1CCO (stereo not drawn),0,88.0,0,0
CCCc1nc(SC)[nH]c(=O)c1C,-,-,0,-
CC1=NCCN1S(=O)(=O)c1ccccc1[N+](=O)[O-],0,0,0,0
CN(c1cccc(NC(=O)CN(c2cccc(Cl)c2)S(=O)(=O)c2ccc(Cl)cc2)c1)S(C)(=O)=O,0,72,0,0
Cc1ccc(N(CC(=O)N/N=C/c2cc(C)n(-c3ccccc3)c2C)S(C)(=O)=O)c(C)c1,0,0,73,0
CC(C)n1c(SCC(=O)Nc2ccccc2)nc2c1c(=O)n(C)c(=O)n2C,0,0,0,0
COc1ccc(C(=O)Cn2nc(CNc3ccc(Br)cc3)[n+]3c2CCCCC3)cc1,0,0,0,0
CC(=O)/C(N=Nc1ccc2c(c1)OCO2)=C(\C)O,0,57.0,0,0
O=C1CS/C(=N/N=C2CCCC2)N1,0,0,0,0
COc1ccc(COc2cc(-c3cccc(OC)c3)nc3ccc(N)cc23)cc1,0,76,0,0
O=c1cc(N2CCCCC2)c(-c2ccccc2)nn1Cc1ccccc1Cl,0,0,90.2,88.3
COc1ccccc1N1CCN(C2CCN(S(=O)(=O)c3ccc(C)cc3)CC2)CC1,-,-,0,-
O=C(Nc1ccccc1-c1nc2ccccc2s1)C1=COCCO1,0,0,0,0
CC1(C)CC(=O)c2sc(NS(=O)(=O)c3ccc(F)cc3)nc2C1,0,0,0,0
COc1ccc(NC(=O)c2ccc(-c3nn(C)c(=O)c4ccccc34)cc2)cc1C(N)=O,-,-,0,-
SMILES,Arbovirus inh,Lmaj promast,CHOP inhibitor,WT yeast gro inh
Nc1cc(-c2cccc([N+](=O)[O-])c2)[nH]n1,0,0,0,0
COc1ccc(-c2n[nH]c(=S)n2/N=C/C=C\c2ccccc2OC)cc1,0,0,0,0
CCc1c(C)nc(SCC(=O)c2cccs2)c(C#N)c1C,0,0,0,86
Cc1ccc(S(=O)(=O)N2CCOCC2)cc1C(=O)Nc1ccc2c(c1)CCC2,0,52.3,0,0
CCOc1ccc(C2=C(C=Nc3c(C)n(C)n(-c4ccccc4)c3=O)C(c3ccc(F)cc3)c3ccccc3O2)cc1 (stereo not drawn),0,57,0,0
CCc1c(C)nc2ncnn2c1NCCc1ccccc1,0,0,0,0
CCN(CC)c1ccc2cc(S(=O)(=O)c3ccc(C)cc3)c(=O)oc2c1,0,95.7,0,0
O=C(CSc1ccc(Br)cc1)Nc1ccccc1Oc1ccccc1,0,0,0,0
CCCCNS(=O)(=O)c1ccc2nc(-c3cccnc3)cc(C(=O)NC(C)CC)c2c1 (stereo not drawn),0,0,101.4,0
COc1cccc(C(=O)Oc2ccccc2/C=C\C(=O)c2cc3ccccc3o2)c1,0,100,0,0
Cc1scc(C(=O)N/N=C/c2ccc(OCC(C)C)cc2)c1C,0,88,0,0
CCOC(=O)c1sc2c(c1C)C(c1cccs1)C1=C(CCCC1=O)N2 (stereo not drawn),0,64,0,0
CCOC(=O)CCCNC(=O)CSc1nc2ccc(OCC)cc2[nH]1,0,0,0,0
CC(CC(=O)Nc1ccc(S(=O)(=O)N2CCOCC2)cc1)c1ccccc1 (stereo not drawn),-,-,0,-
O=C(c1cc(F)ccc1F)C1CCCN(Cc2cccn2-c2ccccn2)C1 (stereo not drawn),-,-,0,-
Cc1ccc(N2CC(C(=O)O)CC2=O)cc1 (stereo not drawn),0,0,0,0
COc1cccc(C(=O)c2sc(NC(C)C)nc2N)c1,0,0,91,0
COc1cc(OC)c(S(=O)(=O)NC(C)C)cc1C(=O)O,-,-,0,-
C=CCn1c(SCC(=O)NCc2ccc3c(c2)OCO3)nnc1C1CCCCC1,0,0,0,0
COc1cc(NC(=O)COC(=O)/C=C/c2c(C)nn(-c3ccc(F)cc3)c2Cl)cc(OC)c1,0,64,0,0
